The full ranking holds about 110,000 compounds; the median of “z-score” is about -0.1, and the highest 2% start at about 2. The sample as a whole holds a higher share of the highest values than the screen did. Activity calls are given as the source filed them.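 The calls were made as follows: active = z-score in the third read window above 3 or below -3; inactive = the rest.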

Sequence of Metabotropic glutamate receptor 8 (Rattus norvegicus) (P70579 whole entry, looked up): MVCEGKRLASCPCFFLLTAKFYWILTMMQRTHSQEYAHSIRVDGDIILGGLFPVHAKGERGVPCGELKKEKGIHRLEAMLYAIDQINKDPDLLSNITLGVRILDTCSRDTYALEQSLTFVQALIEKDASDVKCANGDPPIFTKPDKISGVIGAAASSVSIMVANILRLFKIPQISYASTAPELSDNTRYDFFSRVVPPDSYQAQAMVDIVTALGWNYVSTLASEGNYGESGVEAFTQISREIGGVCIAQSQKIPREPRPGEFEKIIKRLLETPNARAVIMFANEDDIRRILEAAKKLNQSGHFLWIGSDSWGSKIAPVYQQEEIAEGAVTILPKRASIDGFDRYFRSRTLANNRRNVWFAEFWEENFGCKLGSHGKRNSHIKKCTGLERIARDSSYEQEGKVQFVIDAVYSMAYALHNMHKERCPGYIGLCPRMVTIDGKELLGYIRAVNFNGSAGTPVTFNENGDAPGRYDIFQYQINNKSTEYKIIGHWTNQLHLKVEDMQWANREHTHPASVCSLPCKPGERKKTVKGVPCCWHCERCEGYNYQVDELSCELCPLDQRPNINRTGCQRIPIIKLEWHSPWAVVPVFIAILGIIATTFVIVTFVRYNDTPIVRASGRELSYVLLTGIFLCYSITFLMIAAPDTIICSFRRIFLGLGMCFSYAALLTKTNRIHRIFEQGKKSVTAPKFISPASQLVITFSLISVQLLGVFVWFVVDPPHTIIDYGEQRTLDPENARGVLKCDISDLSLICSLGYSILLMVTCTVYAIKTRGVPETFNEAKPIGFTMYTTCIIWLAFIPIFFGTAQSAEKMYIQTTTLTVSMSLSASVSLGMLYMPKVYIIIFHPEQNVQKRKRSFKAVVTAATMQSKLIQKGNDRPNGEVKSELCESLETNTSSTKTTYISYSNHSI

The assay addresses Metabotropic glutamate receptor 8 (Rattus norvegicus) (UniProt P70579). The assay is described as follows: rat mGluR8 modulators via GIRK flux, primary screen, cell-based, thallium flux, HTS (AID 488969). Conditions: HEK293 rat mGluR8, GIRK (G protein-gated inwardly rectifying potassium channel) thallium flux, FluoZin2; at 10 µM; stronger effect = higher value; submaximal glutamate (EC20) added with thallium.
Regarding `Cc1cc(S(=O)(=O)n2cnc3cc([N+](=O)[O-])ccc32)ccc1Cl`, the z-score amounted to -0.268.

Take `CCOC(=O)CSc1nnc(NC(=O)c2cccc([N+](=O)[O-])c2C)s1`: the z-score is 0.774. `COc1ccc(CN2C(=O)c3ccccc3C(/C=N\OCc3ccc(C)cc3)C2=O)cc1` (configuration not stated) showed a z-score of 2.42. The compound `N#CCCn1cc(C(CC(=O)c2ccccc2)C(=O)O)c2ccccc21` (configuration not stated) displayed a z-score of -0.0596. As for `CCN(c1ccccc1)S(=O)(=O)c1cc(C(=O)Nc2ccc(F)c(F)c2)ccc1F`, the z-score was -0.178. On to `Cc1ccc(SC(=O)COc2ccccc2C)cc1`, for which the z-score is -0.399. Under `CCOc1ccc(-n2c(SCc3nc(-c4cccs4)no3)nnc2-c2ccncc2)cc1` stands 7.31 (active); under `COc1ccc(/C=N/NC(=O)CCCOc2ccc(Cl)cc2Cl)cc1`, -0.126. Compound `C=CCC(NC(C)c1ccccc1)c1ccco1` (configuration not stated) had a z-score of 0.174. In turn, `Cc1ccc(C(=O)N/N=C2\SCC(=O)N2c2cc(C)ccc2C)cc1` returned a z-score of -0.396. `O=C1c2ccccc2NC(c2ccc(-c3cccc(Cl)c3)o2)N1O` (configuration not stated) came in with a z-score of 2.57. Then `CC(NC(=O)c1ccccc1NC(=O)CSc1nnnn1C)c1ccccc1` (configuration not stated), with 2.05. With `O=C(NC(C(=O)O)c1ccccc1)c1ccccc1` (configuration not stated), the z-score was 0.488. `Cc1cc2c(C)cc(=O)oc2c2c1NCCC2` displayed a z-score of -0.295. Turning to `CC(C)CNC(=S)NNC(=O)c1ccco1`, the z-score was -0.0344. `Cc1cccc(OCc2nnc(SCC(=O)N3CCc4ccccc43)n2C)c1` gave a z-score of 2.88. With `COc1ccc(OC(C)C(=O)Nc2ccccc2C(F)(F)F)cc1` (configuration not stated), the z-score is -0.114. Turning to `N#CCCn1c(SCC(=O)Nc2ccc(N3CCOCC3)cc2)nc2ccccc21`, the z-score was found to be 2.51. For the compound `CCN(CC)C(=O)CSc1ncnc2c1cnn2Cc1ccccc1`, the z-score was 0.13. Under `O=C(Nc1nc(-c2ccccc2)cs1)c1cccs1` stands -0.61. In turn, `Cc1ccc(-c2cc(-c3ccccc3C)[nH]n2)c(O)c1` returned a z-score of -0.115. Then `CCNC(=O)C1CCCN1S(=O)(=O)c1ccc(C)cc1` (configuration not stated), with -0.513; and `O=C(NCCN1CCN(Cc2ccccc2)CC1)c1cc2c(=O)[nH]c3ccccc3c2s1`, with 2.15.

Turning to `CCCOc1ccc(CSc2nc3ccccc3[nH]2)cc1`, the z-score turned out to be 1.22. Then `Cc1c(NC(=O)/C(C#N)=C/c2cccs2)c(=O)n(-c2ccccc2)n1C`, with 0.559; and `Cc1scc(-c2n[nH]c(=S)n2C(C)c2ccccc2)c1C` (configuration not stated), with -1.43. Under `CCOc1ccc(C(=O)NC(=S)N2CCN(c3ccc(C(F)(F)F)cc3[N+](=O)[O-])CC2)cc1` stands 0.854. As to `CCOC(=O)C1=C(NC(=S)NC(=O)c2ccccc2)c2ccccc2CC1C(C)C` (configuration not stated), the z-score was 3.46 (active).

Take `O=C(N1CCOCC1)N1CCN(C(=O)N2CCOCC2)CC1`: the z-score was found to be -0.108. Then `Cc1cc(C)cc(-n2c(SCC(=O)Nc3cccc(S(=O)(=O)NC4=NCCCCC4)c3)nc3ccccc3c2=O)c1`, with -0.139; and `O=C(NCC(c1cccnc1)N1CCN(c2ccccc2F)CC1)c1cccc(Cl)c1` (configuration not stated), with 0.459. For the compound `C/C(=N\NC(N)=S)C12CC3CC(CC(C3)C1)C2`, the z-score was 2.47. `Cc1nc2ccsc2c(=O)n1-c1ccc(Cl)cc1` registered a z-score of -0.0701. In the case of `O=C(CSc1ccc2nnc(-c3ccc(Cl)cc3)n2n1)N1CCCc2ccccc21`, the z-score turned out to be 0.00121. The compound `Nc1cc(=O)[nH]c(SCC(=O)Nc2cccc(Cl)c2)n1` yielded a z-score of 0.151. On to `Cc1ccc(NC(=O)COC(=O)CCC(=O)c2ccc(Cl)cc2)cc1S(=O)(=O)N(C)C`, for which the z-score was 3.92 (active). `Cc1c(NC(=O)C2C3C=CC(C3)C2C(=O)O)c(=O)n(-c2ccccc2)n1C` (configuration not stated): the z-score is 0.15. Then `O=C(Nc1nnc(-c2ccc(Cl)cc2)o1)NC1CCCCC1`, with -0.0226; and `CS(=O)(=O)Nc1ccc(C(=O)NCCC2=CCCCC2)cc1`, with 1.28. `CNCCCOc1ccc(C(C)(C)c2ccccc2)cc1` displayed a z-score of 0.32.

`Cc1csc(NC(=O)CSc2ncc(-c3ccccc3)[nH]2)n1`: the z-score is 0.148. `COc1ccc2cc(C(=O)NCCO)sc(=O)c2c1OC` yielded a z-score of -0.297.

Regarding `COc1cccc(N=C2SC(C(=O)Nc3ccccc3F)CC(=O)N2C)c1` (configuration not stated), the z-score is -0.119.

In turn, `CCC(Sc1nc2ccccc2c(=O)[nH]1)C(=O)O` (configuration not stated) gave a z-score of 0.219.

`N#Cc1c(NC(=S)NC(=O)c2ccccc2)sc2c1CCC2` showed a z-score of 0.849. Then `COC(=O)Cc1c[nH]c2cccc(OCC(O)CN(Cc3ccccc3)C(C)C)c12` (configuration not stated), with 0.637; and `O=C(N/N=C1\CCc2ccccc21)c1ccccc1Cl`, with -0.225; and `C=CCn1c(N)c(C(=O)NCC2CCCO2)sc1=S` (configuration not stated), with 0.129. `CNC(=S)SCCOc1ccccc1C` gave a z-score of 0.297. The compound `Cc1csc(N(C(=O)c2ccc(S(=O)(=O)N(C)C)cc2)c2ccccc2)n1` yielded a z-score of 0.4.

On to `CC1CCc2c(sc(NC(=O)CSc3ncnc4c3cnn4-c3ccccc3Cl)c2C#N)C1` (configuration not stated), for which the z-score was -0.899.

The compound `CCOC(=O)C1=C(c2ccccc2)N=C2SCC(=O)N2C1c1cccc(OC)c1` (configuration not stated) came in with a z-score of -0.311. Under `O=C(N/N=C(/CC(=O)c1cccs1)C(F)(F)F)c1ccc(O)cc1` stands -0.828; under `CC(=O)Nc1ccc(S(=O)(=O)NCC(C)NS(=O)(=O)c2ccc(NC(C)=O)cc2)cc1` (configuration not stated), 0.018. Under `CCc1cccc2c(C(=O)COC(=O)/C=C/c3ccc(O)c(OC)c3)c[nH]c12` stands 0.418. Under `O=c1c2ccccc2[nH]c(=S)n1Cc1cccs1` stands 2.21; under `O=C(COC(=O)C1CC2C=CC1C2)Nc1ccc2c(c1)OC(F)(F)O2` (configuration not stated), 4.04 (active); under `Cc1ccc(CN(Cc2ccc(C)o2)C(=S)NCC(=O)O)cc1`, -0.00212. In the case of `CC1(C)Cc2c(ccc3ccccc23)C(NNC(=O)c2cccnc2)=N1`, the z-score is 0.408.

`CCOC(=O)C1CCCN(Cc2cccs2)C1` (configuration not stated) displayed a z-score of -0.137.

As for `CC(/C=N/n1c(-c2ccco2)n[nH]c1=S)=C\c1ccccc1`, the z-score was 5.91 (active). Compound `O=C(CSc1nccc2ccccc12)N1CCN(c2ccccn2)CC1` gave a z-score of -1.6. For `Cc1ccc(C)n1-c1ccc(N2CCOCC2)nc1`, the z-score was -0.064.

In the case of `O=C(NN=C(Cc1ccccc1)Cc1ccccc1)c1ccc(F)cc1`, the z-score was 4.71 (active). Then `O=C(CCC(=O)N1CCc2ccccc21)N1CCc2ccccc21`, with -0.329; and `COc1ccc2occ(C(=O)c3ccc(N=C(C)N(C)C)cc3)c2c1`, with 3.46 (active). Turning to `c1cc2c3c(cccc3c1)C(N1CCCCCC1)=N2`, the z-score is 0.822. Then `CCOc1ccc(N/C(=C(/C(Cl)=C(Cl)Cl)[N+](=O)[O-])n2cncn2)cc1`, with -0.895. Then `CC1CCN(C(=S)NC(=O)c2ccccc2)CC1`, with 4.42 (active); and `CCC(C)NC(=O)CCc1c(C)nc2nc(-c3cc(OC)cc(OC)c3)nn2c1C` (configuration not stated), with -0.148. `O=C(CC1NCCNC1=O)OCc1ccccc1` (configuration not stated) yielded a z-score of 0.419. `O=C(OCC(=O)N1CCCCC1)c1cc(NS(=O)(=O)c2ccc(Cl)c([N+](=O)[O-])c2)ccc1O`: the z-score was -0.652.

Turning to `Cc1c(C(=O)OC(C)C)sc(NC(=O)C2CCCO2)c1C(=O)OC(C)C` (configuration not stated), the z-score was -0.0386. For `CC(C)c1ccc2occ(-c3nn[nH]n3)c(=O)c2c1`, the z-score was 3.29 (active).

Turning to `NC(=O)C1CCN(c2ccc(C(F)(F)F)cc2[N+](=O)[O-])CC1`, the z-score was 0.0305. In turn, `Cc1cnc(NC(=O)CSc2ccccc2)s1` registered a z-score of -0.175.

The compound `CC1CC(C)CN(C(=S)Nc2ccc(OC(F)F)cc2)C1` (configuration not stated) returned a z-score of -0.115. Under `Cc1ccc2[nH]c(=O)c3cc(C(=O)NCCN4CCN(C)CC4)sc3c2c1` stands 0.666. `Nc1ccccc1NC(=O)c1ccccc1N` yielded a z-score of 0.194. In the case of `O=C(Nc1nnc(-c2cccs2)o1)c1cccc(C(F)(F)F)c1`, the z-score was 14.1 (active). Then `CCC/C(=N\NC(=O)c1ccccc1C)c1ccccc1`, with -0.166. Take `CCCCNC(=S)NC(=O)c1ccccc1Br`: the z-score is 6.17 (active). `Cc1sc(NC(=O)c2ccc(Br)s2)c(C(N)=O)c1C` showed a z-score of 0.0217. In the case of `O=C(CCCOc1ccc(Cl)cc1Cl)N/N=C\C1CCCCC1`, the z-score is -0.118.

`CS(=O)(=O)c1ccc2nc(NC(=O)Nc3cccc(Cl)c3)sc2c1` gave a z-score of 0.135. In turn, `O=C(NN=C1CCCCCCC1)C(=O)NC1CCCCC1` came in with a z-score of 0.327. Compound `CCn1c(-c2csc(-c3ccccc3)n2)n[nH]c1=S` gave a z-score of 0.398. Compound `CCCCNC(=O)CSc1nc2cc(OC)c(OC)cc2c(=O)n1Cc1ccc(OC)cc1` returned a z-score of -0.298. In turn, `Cc1ccc2[nH]c(=O)c(CN(CCO)C(=O)N(C)C)cc2c1` came in with a z-score of -0.0536. For `Cc1ccc(NC(=O)Cc2c(Cl)cccc2Cl)cc1S(=O)(=O)N(C)C`, the z-score is 1. `CC1=CC(=O)C=C(C)C1=NOS(=O)(=O)c1ccccc1` came in with a z-score of 0.257. Under `COc1ccc(Nc2ccc(S(=O)(=O)N3CCCCC3)cc2[N+](=O)[O-])cc1Cl` stands 0.547; under `O=C(Nc1ccc2c(c1)OCO2)N1CCN(C/C=C/c2ccccc2)CC1`, -0.663. `CCOC(=O)CN1C(=O)C(C)(C)Oc2ccc(C(=O)Nc3ccccc3)cc21` returned a z-score of -0.637. Under `CCCOc1ccc(C(=O)Nc2cc(-c3nn4c(C)nnc4s3)ccc2C)cc1` stands -0.185. As to `Cc1cc(C(=O)CSc2nc3ccccc3o2)c(C)n1CC1CCCO1` (configuration not stated), the z-score is -0.415. Turning to `Cc1nc2oc3c(NCc4ccccc4)ncnc3c2c2c1COC(C)(C)C2`, the z-score was -0.383.

Turning to `C=C(C)C1CC=C(C)/C(=N/NC(=O)COc2ccccc2Cl)C1` (configuration not stated), the z-score was 12.4 (active). On to `CCCOc1cccc(C(=O)NC(=S)Nc2ccccc2)c1`, for which the z-score was 0.0309. For the compound `CCSc1nnc(NC(=O)C2Cc3ccccc3CN2S(=O)(=O)CC)s1` (configuration not stated), the z-score was 0.295.

Compound `COCCNC(=O)c1cc(-c2cccc(OC)c2)on1` displayed a z-score of -0.215. `Cc1ccccc1-c1nnn(CC(=O)N2CCN(S(=O)(=O)c3ccc(Cl)cc3)CC2)n1`: the z-score was determined as -0.031.

Compound `COc1ccc(Cc2c(N)nc(N)nc2N)cc1` showed a z-score of -0.264. In turn, `Cc1nnc(NC(=O)CCC(=O)NCc2cccs2)s1` yielded a z-score of -0.0957.

`Cc1ccc(-n2nnnc2SC(C)C(=O)NCC(=O)Nc2ccc(F)c(F)c2F)c(C)c1` (configuration not stated) returned a z-score of -0.287.

Turning to `Cc1[nH]n(-c2ccccc2)c(=O)c1N=Nc1nccs1`, the z-score was 14.8 (active). For `COc1ccc(OCc2nc3ccc(S(=O)(=O)Nc4ccccc4Cl)cc3[nH]2)cc1`, the z-score amounted to -0.822.

Values taken from PubChem BioAssay AID488969 (Vanderbilt High Throughput Screening Facility, 2010).
